Reference: ChEMBL document CHEMBL3988442, “University of Dundee, Small-Polar-MMV Screening Library” (2021)
Out of some 48,000 compounds screened, about 13,000 (27%) showed an effect of 50% or more. The list shows a part of the results.

The compounds below were run on Wolbachia pipientis (assay: Anti-Wolbachia Cell-Based Screen). Details: 5 µM.
Assay type: functional
Set-up: scale not given: in the data most compounds retested in dose-response had high values

Row | SMILES | Percent Effect [%]
1 | Cc1ccc(-c2nnc(CNC(=O)c3cccnc3)o2)cn1 | 101.6
2 | Cc1noc(C2CCCN(C(=O)c3ccc(F)cc3F)C2)n1 (configuration not stated) | -2.652
3 | CC(C)c1cc(CN(C)C(=O)C(C)N2CCc3ccccc3C2)no1 (configuration not stated) | 103.9
4 | CN(C(=O)c1ccncc1)c1ccccc1S(C)(=O)=O | 8.968
5 | CC1CN(C(=O)c2ccn(-c3cccc(Cl)c3)n2)CCO1 (configuration not stated) | 3.639
6 | Cc1cc(C(=O)NC2CCCCNC2=O)c(=O)[nH]c1C (configuration not stated) | -5.405
7 | Cc1ccc(CN(C)C(=O)CNC(=O)N2CCc3ccccc3C2)o1 | 79.51
8 | Cc1ccccc1CN1CCN(C(=O)c2ccn(C(C)(C)C)c2)CC1 | 106.5
9 | Cc1cc(C)n(C2CCCN(C(=O)CCNS(C)(=O)=O)C2)n1 (configuration not stated) | 0.7954
10 | COc1cc(F)ccc1NC(=O)NCCNC(=O)OC(C)(C)C | 3.046
11 | CCN1CCN(Cc2c(C3CCCC3)[nH]c3ncccc23)CC1 | 101.4
12 | N#CCCN(Cc1ccco1)C(=O)c1ccc(OCC2CC2)cc1 | 40.98
13 | O=C1CCCN1CCN1CCC(c2ccn[nH]2)CC1 | 6.838
14 | CC1CN(Cc2ccccn2)CCN1c1ccc2nncn2n1 (configuration not stated) | 99.39
15 | Cc1nnc(-c2cccc(N3CCC(NC4CCSC4)CC3)c2)s1 (configuration not stated) | -9.983
16 | COc1ncccc1C(=O)N1CCN(C(=O)Cc2ccccn2)CC1 | 10.82
17 | CCN(CC)C1(Cc2cc(-c3ccccn3)on2)COC1 | -7.749
18 | CNc1cncc(C2CCCN2C(=O)Cn2c(=O)oc3ccccc32)n1 (configuration not stated) | 88.17
19 | Cc1noc(C)c1CN1CC[C@H]2OCC[C@@H](C(=O)N3CCCO3)[C@H]2C1 | -12.4
20 | Cc1nnc(NC(=O)NCc2ccc(C)n2C)s1 | 1.794
21 | COc1cc(NCCNC(=O)c2cscc2C)cc(OC)c1 | -3.159
22 | CN1[C@H](CO)C[C@H](CNCc2ccc(Cl)c(F)c2)[C@@H]1c1ccccc1F | -19.47

Row | SMILES | Percent Effect [%]
23 | O=S(=O)(N1CCCCC1)N1CCOC2(CCCC2)C1 | -3.647
24 | CC(C)(C)c1ncc(C(=O)NCCNC(=O)c2ccco2)s1 | 107.2
25 | Cc1cnn(C2CN(CC(=O)N(C)Cc3ccc(C)o3)C2)c1 | -130.6
26 | CCC1CCCCCN1C(=O)c1cc(C#N)c(SC)[nH]c1=O (configuration not stated) | 95.93
27 | O=C(c1ccc(F)c(F)c1)N1CCCCC1c1nc[nH]n1 (configuration not stated) | 17.06
28 | CC(c1cccnc1)N(C)Cc1csc(-c2ccccn2)n1 (configuration not stated) | 4.015
29 | Cc1ccc(C2(CN3CCN(Cc4cn(C)nc4C)CC3)CC2)cc1.Cl | 115.4
30 | CN(Cc1ncnn1C1Cc2ccccc2C1)C1CCS(=O)(=O)C1 (configuration not stated) | 124.4
31 | CN(CC1CCN(c2ccccc2)C1)c1ccc(Cn2ccnc2)cn1 (configuration not stated) | -14.61
32 | COCCNc1ccccc1CNC(=O)NCc1nc(C)c(C)s1 | -3.267
33 | CCN(CC)c1ccc(CNC(=O)c2ccc(=O)[nH]n2)cn1 | -14.62
34 | Cc1nccn1-c1cccc(C2CCCN2S(=O)(=O)c2cn(C)cn2)n1 (configuration not stated) | -2.327
35 | O=C(NCCN1CCCc2ccccc21)c1scnc1Cl | 4.891
36 | Cc1nc2c(c(N3CC=CC3)n1)CCN(c1ncccc1C(N)=O)CC2 | -4.106
37 | CC(C)C(C)(C#N)NC(=O)CN1CCCN(Cc2ccccc2F)CC1 (configuration not stated) | 1.272
38 | CNc1ccnc(N(C)Cc2cc(-c3cccs3)n[nH]2)n1 | 8.932
39 | Cc1nc2nc(C)c3c(=O)n(-c4ccn[nH]4)ccc3n2n1 | 1.096
40 | CN(C)CC(=O)N1Cc2nc(C(=O)N3CCCN(C)CC3)oc2C1 | 106
41 | Cc1cc(-c2cc(F)ccc2C(=O)O)nc(C2CCCN(C)C2)n1 (configuration not stated) | 126.1
42 | CCC(=O)NCC(Cc1cccc(F)c1)n1cccc1 (configuration not stated) | -1.872
43 | O=C(CCN1CCCCC1c1cc2ccccc2[nH]1)N1CCOCC1 (configuration not stated) | -12.84
44 | CCOCC(O)CN1CCN(C(=O)CC(C)C)CC1 (configuration not stated) | -1.349

Row | SMILES | Percent Effect [%]
45 | Nc1nccc(-c2c[nH]nc2C2CCCCC2)n1 | -15.86
46 | COC1CCN(C(=O)Cn2cccc(C(F)(F)F)c2=O)C1 (configuration not stated) | -0.2293
47 | Cc1ccc2c(c1)C(=O)CC1(CCN(Cc3ccccc3)CC1)O2 | 106.6
48 | COc1ccc(CNC(C)c2cccc(Cl)c2)c(OC)c1OC (configuration not stated) | 0.8374
49 | COC(=O)c1ccc(CNC(=O)Nc2ccc(=O)n(C)c2)cc1 | 12.29
50 | COc1ccccc1CCNC(=O)N1CCCC(c2nncn2C)C1 (configuration not stated) | 0.4535
51 | CC(C)CNC(=O)CN1C=Nc2ccccc2S1(=O)=O | -1.925
52 | CCc1cccc2cc(CN)c(=O)[nH]c12 | 94.88
53 | CC(C)C(=O)N1CCN(C(=O)c2cscn2)[C@H]2CS(=O)(=O)C[C@H]21 | 2.64
54 | CN(C(=O)c1ccccn1)c1nc2c(s1)CCc1c-2cnn1C | -10.1
55 | COC(=O)c1ccccc1NC(=O)c1nc2ccccc2n(C)c1=O | 2.974
56 | CCc1c(C)nc2ccccc2c1N1CCC(O)CC1 | 26.44
57 | Cc1cccc(N(CCC(N)=O)CC(=O)Nc2ccccc2)c1 | 2.508
58 | CN1CCCN(C(=O)c2nc3c(o2)CN(C(=O)c2cccnc2)C3)CC1.O=C(O)C(F)(F)F.O=C(O)C(F)(F)F | -2.795
59 | Cc1nc(C(Cc2ccsc2)NC(=O)CN2CCOCC2)sc1C (configuration not stated) | 171.6
60 | CN(C(=O)Cc1ccc(NC(=O)NC2CC2)cc1)c1ccccc1 | 5.932
61 | Cn1cccc1C(=O)NC[C@H]1C[C@@H]2CN(C(=O)c3ccco3)C[C@@H]2O1 | 102.1
62 | CC1COCCN1C(=O)COc1cccc(Oc2ccccn2)c1 (configuration not stated) | 91.48
63 | CC(C)Cc1noc(CNc2ccccc2CC(=O)N(C)C)n1 | 7.405
64 | CC(=O)Nc1ccc(CC(=O)N2CC(S(=O)(=O)C3CCCCC3)C2)cc1 | 1.653
65 | Cn1cnnc1SCc1cc2c(cc1Cl)OCO2 | 116.9
66 | CS(=O)(=O)NC1CCN(C(=O)NCCc2ccccc2F)CC1 | 4.744

Row | SMILES | Percent Effect [%]
67 | c1nc2n(c1CN1CCOCC1)CCN(C1CCOC1)CC2 (configuration not stated) | -7.987
68 | Clc1ccccc1C1(c2ccnc(CC3CC3)n2)CCNCC1 | 5.526
69 | COCC1CN(Cc2ccc3c(c2)OCO3)Cc2ncn(C)c21.O=C(O)C(F)(F)F.O=C(O)C(F)(F)F (configuration not stated) | 103.2
70 | COc1ccc(C(=O)N2CCN(C(=O)Cn3nccc3C)CC2)cc1 | 4.431
71 | CN(Cc1nc(Cc2ccccc2F)no1)CC1Cc2ccccc2O1 (configuration not stated) | 1.647
72 | O=c1[nH]c2nc(NCC3CCCO3)ncc2c(=O)n1-c1ccc(F)cc1 (configuration not stated) | -3.035
73 | Cc1nnc(NC(=O)NCc2ccc(N3CCC(C)CC3)nc2)s1 | 109.6
74 | O=C(NCC1CC(=O)N(CCc2ccccc2)C1)c1c(F)cccc1F (configuration not stated) | -5.982
75 | COc1ccc(C(=O)Nc2ccccc2-c2ccc(=O)n(C)n2)nn1 | -4.369
76 | CCN(CC)C(C(=O)Nc1ccc2c(c1)CCC(=O)N2)c1ccccc1 (configuration not stated) | -21.99
77 | CC(=O)c1ccc(NC(=O)NC(C(=O)N(C)C)C(C)C)cc1 (configuration not stated) | -8.422
78 | CC(C)c1nc(C2CCCN2C(=O)CN(C)Cc2ccccc2)no1 (configuration not stated) | -1.303
79 | COc1nc2c(cc1C(=O)N(C)Cc1noc3c1CCCC3)CCC2 | -4.32
80 | CCOc1cccc2c1OCC(C(=O)NS(=O)(=O)c1ccc(Br)s1)=C2 | 97
81 | CCC(=O)N1CC[C@@H](c2ccc3ccccc3c2)[C@H](O)C1 | -8.5
82 | O=C(NCCCC(=O)N1Cc2ccccc2C1)NCc1nccs1 | -8.527
83 | Cc1cccc2[nH]c(C3CCN(C(=O)c4cnc(O)cc4O)CC3)nc12 | -25
84 | Cc1ncsc1CN1CC[C@H]2OCC[C@@]2(C(=O)N2CCOCC2)C1.O=C(O)C(F)(F)F | 1.512
85 | CCNC(=O)N(C)C(c1cccnc1)C(C)C (configuration not stated) | -2.757
86 | COc1c(CNCc2ccc(N(C)C)nc2)c(C(C)C)nn1C | -3.12
87 | CC(Cn1cccn1)C(=O)N1CCC(NS(C)(=O)=O)CC1 (configuration not stated) | -5.413
88 | CN(C)C(=O)[C@H]1CCS(=O)(=O)[C@@H]2CN(c3ncc(F)cn3)C[C@H]12 | 102

Row | SMILES | Percent Effect [%]
89 | CC(C)N1CCN(CCn2cnc3c(F)cccc3c2=O)CC1 | -1.52
90 | CSc1ccc(CN(CCO)Cc2nccn2C)cc1 | -0.296
91 | COc1ccc(CCC2CCCCN2)cc1OC (configuration not stated) | 89.4
92 | C[C@H](NC(=O)OC(C)(C)C)c1nnc(S(=O)(=O)Cc2cccc(F)c2)o1 | 143.7
93 | Cn1cc(-c2ncc3c(c2C(=O)O)CCN(Cc2ccco2)C3)cn1.O=C(O)C(F)(F)F | 100.1
94 | Cc1cnc(N2CCOC(C(=O)NCc3ccccc3)C2)s1 (configuration not stated) | 138.3
95 | COCc1ccc(C(=O)N2CCCN(Cc3ccc(F)cc3)CC2)s1 | 2.247
96 | Cc1nccn1CC1CCCN1S(=O)(=O)Cc1ccccc1F (configuration not stated) | -7.214
97 | CC(NC1(CNC(=O)OC(C)(C)C)CCOCC1)c1ccccc1 (configuration not stated) | 3.949
98 | O=c1c2cccc(C(F)(F)F)c2ncn1CCN1CCNCC1 | -10.29
99 | COc1cccc(OCCNCc2c(C)nn(C)c2N(C)C)c1 | -5.717
100 | Cc1c[nH]c(CN2CCCn3nc(CNS(C)(=O)=O)cc3C2)n1 | -1.605
101 | COc1cccc(CN2CC(O)CN(C(=O)C3CCC3)CC2=O)c1OC (configuration not stated) | 107.9
102 | CCc1nc(CCNC(=O)Nc2cc(C(N)=O)sc2C)cs1 | 34.11
103 | COc1ccc(F)cc1C[S+]([O-])CC(=O)NCc1ccccc1 (configuration not stated) | -20.74
104 | Cc1cccn2cc(CN3CCCC(O)C3)nc12 (configuration not stated) | -5.177
105 | CC(C)n1nc(CN2CCOCC2)c2c1CN(Cc1ccsc1)C2.O=C(O)C(F)(F)F.O=C(O)C(F)(F)F | -3.193
106 | Cn1cnnc1C1CCCN(C(=O)NCCc2ccccc2F)C1 (configuration not stated) | -7.484
107 | CC1(C)[C@H](Cc2cc(CO)on2)C[C@@H]1N(CC1CC1)CC1CC1 | 3.295
